We go through 33 compounds from PubChem BioAssay AID731 (The Scripps Research Institute Molecular Screening Center, 2007).

About 520 (0.26%) of roughly 200,000 compounds were called active. The full list was thinned out, with actives kept by preference. A number with no mark means an inactive call. Rule as the data show it: active = activation above about 23%; inactive = the rest.

The target in this test is Peroxisome proliferator-activated receptor gamma (Homo sapiens) (UniProt P37231). In words: enhancers of SRC-3 binding to PPARgamma – biochemical, primary screen (AID 731).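 Also: 0% = DMSO and 100% = reference agonist.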 To be noted: biochemical PPARgamma/SRC-3 coactivator recruitment assay; at 8 µM; active compounds read high.
Sequence of Peroxisome proliferator-activated receptor gamma (Homo sapiens) (P37231 whole entry, looked up): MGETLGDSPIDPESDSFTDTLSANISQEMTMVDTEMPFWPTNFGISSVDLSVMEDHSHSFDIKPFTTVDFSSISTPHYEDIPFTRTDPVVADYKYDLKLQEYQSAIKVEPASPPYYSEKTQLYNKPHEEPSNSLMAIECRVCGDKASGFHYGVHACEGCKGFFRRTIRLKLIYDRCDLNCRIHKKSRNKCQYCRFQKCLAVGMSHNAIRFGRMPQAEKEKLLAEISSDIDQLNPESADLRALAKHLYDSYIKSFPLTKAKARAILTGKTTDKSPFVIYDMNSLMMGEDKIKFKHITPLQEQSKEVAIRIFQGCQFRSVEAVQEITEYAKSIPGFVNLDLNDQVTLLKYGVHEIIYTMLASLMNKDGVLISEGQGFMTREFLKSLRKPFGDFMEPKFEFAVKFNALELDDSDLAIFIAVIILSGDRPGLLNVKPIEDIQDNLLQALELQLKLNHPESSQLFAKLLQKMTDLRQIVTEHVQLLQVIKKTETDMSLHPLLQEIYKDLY
Regarding `CN(C)c1nnnn1-c1ccc(Cl)cc1`, the activation is -1.68%.

As to `NS(=O)(=O)c1ccc(NC(=O)COC(=O)CCc2c[nH]c3ccccc23)cc1`, the activation is 1.02%.

For the compound `CC(OC(=O)CNS(=O)(=O)/C=C/c1ccccc1)C(=O)Nc1ccc(S(=O)(=O)N2CCCC2)cc1` (stereo not drawn), the activation was -1.83%.

`CC(=O)c1sc2nc(SCC(=O)N3CCCCC3)[nH]c(=O)c2c1C`: the activation was 32.9% (active).

As for `COC(=O)CCc1sc(Nc2ccc(Br)cc2)nc1-c1ccc(OC)cc1`, the activation is 4.66%.

Take `COc1ccc2c(Cl)c(C(=O)NCc3ccco3)sc2c1`: the activation was -2.31%.

With `N#C/C(=C(\O)C(F)(F)F)c1nnc2n1CCCCC2`, the activation was -0.75%.

With `Cn1nnnc1SCC(=O)Nc1nc2ccccc2s1`, the activation is -4.08%.

Take `Cn1c(-c2sc3cc(C(F)(F)F)cnc3c2-c2ccccc2)n[nH]c1=S`: the activation was 50% (active).

On to `COC(=O)c1cc(C(=O)OC)cc(N2C(=O)CC(N3CCN(c4ccccc4)CC3)C2=O)c1` (stereo not drawn), for which the activation is -12.5%.

For the compound `CCc1nnc(NS(=O)(=O)c2ccc(NC(=S)NC(=O)/C=C/c3cccs3)cc2)s1`, the activation was 22.6% (active).

Regarding `Cn1cc(-c2ccccc2)cc(C#N)c1=O`, the activation is 1.51%.

As for `COc1ccccc1N1CCN(/N=C\C(Br)=C\c2ccccc2)CC1`, the activation was 0.45%.

Consider `CCN(CC)S(=O)(=O)c1ccc(Cl)c(C(=O)NC(C)C(c2cccs2)N2CCCC2)c1` (stereo not drawn), for which the activation was 5.06%.

Take `COc1cc(NS(=O)(=O)c2ccc(NC(=O)CN3C(=O)c4ccccc4C3=O)cc2)ncn1`: the activation was 4.24%.

Take `CCc1nnc(NS(=O)(=O)c2ccc(NS(=O)(=O)c3ccccc3)cc2)s1`: the activation was -4.6%.

On to `COc1ccc(/C(O)=C2/C(=O)C(=O)N(c3nc(C)c(C)s3)C2c2ccco2)cc1` (stereo not drawn), for which the activation was 32.8% (active).

For the compound `COc1cc(C(=S)N2CCOCC2)cc(OC)c1OC(=O)c1cc([N+](=O)[O-])c(C)c([N+](=O)[O-])c1`, the activation was 27.4% (active).

Consider `COc1ccc(/C=C/C(=O)NC(=S)NN2CCCCC2c2cccnc2)cc1` (stereo not drawn), for which the activation is -0.5%.

As for `CCOc1ccc(NC(=O)CSc2nc3ccccc3c(=O)n2Cc2cccs2)cc1`, the activation was -1%.

Regarding `CCOC(=O)c1c(C)nc2c(c1C)c(=O)oc1ccccc12`, the activation is 15.5%.

Turning to `COCCn1c(Cc2cccn2C)nnc1SCC(=O)Nc1nccs1`, the activation is 4.15%.

On to `COc1cccc(-n2c(=S)sc3c(=O)n(-c4ccccc4OC)c(SCC4OCCO4)nc32)c1`, for which the activation is -1.02%.

Turning to `O=C(NCc1ccccc1)C1=C[C@@H](C2CCCCC2)C[C@@H](OCc2ccc(CO)cc2)O1`, the activation was -1.47%.

For the compound `C/C(=C\c1ccccc1)C1NC(=O)c2c(sc3c2CCCC3)N1` (stereo not drawn), the activation was 6.88%.

For the compound `COC(C(=O)NCc1ccccc1C)c1ccccc1` (stereo not drawn), the activation was -1.48%.

In the case of `CCO/N=C(/C)c1c(O)cc(-c2ccccc2)n(-c2ccccc2)c1=O`, the activation is 0.18%.

With `CCN(CCCNC(=O)CSc1cc(=O)n(C)c2cc(Cl)ccc12)Cc1ccccc1`, the activation is 42.4% (active).

With `Cc1ccc(NC(=O)OCc2cncs2)cc1`, the activation was 3.15%.

On to `CCOc1ccc(NC(=O)CSc2ncnc3c2sc2ccccc23)cc1`, for which the activation was 23.1% (active).

Regarding `COc1cc(C(=S)N2CCOCC2)cc(OC)c1OC(=O)c1cc([N+](=O)[O-])cc([N+](=O)[O-])c1`, the activation is 1.22%.

With `CCS(=O)(=O)Nc1cccc(-c2cc(-c3ccccc3)c3cc(C)ccc3n2)c1`, the activation is -3.81%.

For the compound `O=C(/C=C/Nc1ccccc1OC(F)(F)F)C(F)(F)F`, the activation was 1.89%.
